# Results from article PMC6792352, “Limited Chemical Structural Diversity Found to Modulate Thyroid Hormone Receptor in the Tox21 Chemical Library” (Environmental Health Perspectives, 2019).
# Tested on: thyroid hormone receptor (endogenous TRα and TRβ)
# Design: species or system GH3-TRE-Luc (rat pituitary); GH3-TRE-Luc luciferase reporter, antagonist mode against 1 nM T3, loss of signal, qHTS
# Settings: read-out: Average AC50 (uM) GH3-TRE-Antag, antagonist mode, 1 nM T3, no GH3 cytotoxicity hit, Average AC50 (uM) GH3-TRE-Antag, 24 h
row,SMILES,AC50 [µM]
1,OCCOCCN1CCN(C2=Nc3ccccc3Sc3ccccc32)CC1 [Quetiapine],34
2,Nc1ccc2cc3ccc(N)cc3nc2c1 [Proflavin hemisulfate],4.93
3,CCCCCCn1cc[n+](C)c1 [1-Hexyl-3-methylimidazolium tetrafluoroborate],56.1
